Test results taken from PubChem BioAssay.
Calls of active or inactive are those of the source.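 Rule for the calls: active = viability loss from added drug above about 55%, and viability with drug at most 40%, in both replicates (limit read from the data, passing the limit was not always enough); inconclusive = both conditions met in only one replicate; inactive = neither replicate meets both conditions.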

Test: MRP1 drug-resistance reversers in H69AR cells – cell-based, doxorubicin co-treatment, pilot screen (AID 601)
Conditions: H69AR cells + 2 uM doxorubicin, CellTiter-Glo, 72 h; at 10 µM; stronger effect = higher value

Row | Structure (SMILES) | differential viability (reversal)
1 | CC1C(c2ccccc2)N(C)CCC12NC(=O)NC2=O (stereo not given) | 13% (inactive)
2 | COC(=O)c1cc(Br)c(=O)n(CCN2CCOCC2)c1 | 13.5% (inactive)
3 | O=C(Nc1ccccc1C(=O)N1CCN(c2ccccc2)CC1)c1ccco1 | 5.93% (inactive)
4 | CC(C)CCNC(=O)NC(=O)COc1ccccc1C#N | 7.26% (inactive)
5 | Cc1ccc2c(Cl)cc(Cl)c(OCc3c(C)noc3C)c2n1 | -0.21% (inactive)
6 | O=C(c1cccc(Cl)c1)N1CCN(Cc2ccncc2)CC1 | 9.47% (inactive)
7 | Cn1c(=N)n(CC(=O)O)c2ccccc21 | 6.81% (inactive)
8 | O=C(Nc1ccccc1)c1cccc(N2CCCC2=O)c1 | 18.2% (inactive)
9 | Fc1ccc(-c2csc3nnc(SCc4cccnc4)n23)cc1 | -2.03% (inactive)
10 | COc1ccc(CNC(=O)c2cc(-c3ccc(OC)c(OC)c3)on2)cc1 | 8.78% (inactive)
11 | CCN(CC)CCOC(=O)c1c(C)oc2ccc(O)cc12 | 3.9% (inactive)
12 | COc1ccccc1Nc1ccc(C(=O)NC2CCCCC2)cn1 | 12% (inactive)
13 | CCCCn1nnnc1SCC(=O)Nc1cccc(C)n1 | 7.5% (inactive)
14 | COc1nc(OC)nc(N2CCC(C(=O)NC3CCCCCC3)CC2)n1 | 4.45% (inactive)
15 | COC(=O)[C@H](C)NC(=O)Nc1cc(OC)ccc1OC | 25% (inactive)
16 | Cc1ccc(CNC(=O)C2CCCN(S(=O)(=O)c3cccnc3)C2)cc1 (stereo not given) | 10.6% (inactive)
17 | OCc1nc2ccccc2n1CC(O)Cn1ccc2ccccc21 (stereo not given) | -15.4% (inactive)
18 | Cc1cc(C)cc(N2CCCn3c2nc2c3c(=O)n(CCN3CCOCC3)c(=O)n2C)c1 | -0.035% (inactive)
19 | Cn1c(=O)c2c([nH]c(=O)n2C)n(C)c1=O | -5.03% (inactive)
20 | CCNCC(O)COCC(O)CNCC (stereo not given) | 5.55% (inactive)

Row | Structure (SMILES) | differential viability (reversal)
21 | CCOC(=O)N1CCN(c2ncnc3c2[nH]c2ccc(OC)cc23)CC1 | 3.37% (inactive)
22 | COc1ccc(N2CCN(CCCNC(=O)C3CCCN(S(=O)(=O)c4cnc[nH]4)C3)CC2)cc1 (stereo not given) | 14% (inactive)
23 | Cn1cnc(S(=O)(=O)Nc2ccc(C(F)(F)F)cc2)c1 | 6.29% (inactive)
24 | Cc1nc2ccccn2c1/C(O)=C1\C(=O)C(=O)N(CCN2CCOCC2)C1c1cccs1 (stereo not given) | 4.16% (inactive)
25 | COc1cc(CN2CCN(C(=O)CC(C)C)CC2)cc(OC)c1O | 5.74% (inactive)
26 | COc1ccccc1C(=O)Nc1ccc(S(=O)(=O)N2CCOCC2)cc1 | -0.52% (inactive)
27 | CC(=O)Nc1ccc(OC(=O)c2cccs2)cc1 | -13.6% (inactive)
28 | CN(C)C(=O)Cn1c(SCC(=O)NC2CCCCC2)nc2ccccc21 | 14.8% (inactive)
29 | CCC(=O)Nc1c(C#N)c2nc3ccccc3nc2n1-c1ccccc1C | -3.52% (inactive)
30 | CCn1cc(C(=O)N=c2sc3ccccc3n2C)c(=O)c2ccc(C)nc21 | 7.91% (inactive)
31 | NC(=O)c1cccc(S(=O)(=O)N2CCCCC2)c1 | 9.71% (inactive)
32 | CN(C)CCCNC(=O)c1ccc(CN(c2ccccc2)S(C)(=O)=O)cc1 | 3.06% (inactive)
33 | CC(=O)c1c(NCCc2ccccc2)cc(C)oc1=O | 9.25% (inactive)
34 | Cn1c(SCc2nc3ccccc3c(=O)[nH]2)nnc1-c1ccco1 | 5.6% (inactive)
35 | O=C1NC(c2ccccc2)(C(F)(F)F)SC2=CCCCCN12 (stereo not given) | 2.37% (inactive)
36 | Cn1c(CCCNC(=O)c2ccccc2)nc2ccccc21 | 18.6% (inactive)
37 | O=C(c1cccn2c(=O)c3cc(Cl)ccc3nc12)N1CCOCC1 | 20.2% (inactive)
38 | Nc1ccc(-c2ccc(N)cc2C(F)(F)F)c(C(F)(F)F)c1 | -13.7% (inactive)
39 | CCOC(=O)c1[nH]c2ccc(Br)cc2c1NC(=O)CNC | -0.115% (inactive)
40 | CCn1nc(NC(=O)c2cccnc2)c2cc3ccccc3nc21 | 15.2% (inactive)

Same assay, conditions: H69AR cells + 2 uM doxorubicin, CellTiter-Glo, 72 h; measured here: viability with 2 uM doxorubicin; at 10 µM; stronger effect = lower value

Row | Structure (SMILES) | viability [%]
41 | CC1C(c2ccccc2)N(C)CCC12NC(=O)NC2=O (stereo not given) | 85.2
42 | COC(=O)c1cc(Br)c(=O)n(CCN2CCOCC2)c1 | 82.8
43 | O=C(Nc1ccccc1C(=O)N1CCN(c2ccccc2)CC1)c1ccco1 | 94.2
44 | CC(C)CCNC(=O)NC(=O)COc1ccccc1C#N | 89.8
45 | Cc1ccc2c(Cl)cc(Cl)c(OCc3c(C)noc3C)c2n1 | 85.1
46 | O=C(c1cccc(Cl)c1)N1CCN(Cc2ccncc2)CC1 | 95.8
47 | Cn1c(=N)n(CC(=O)O)c2ccccc21 | 89.4
48 | O=C(Nc1ccccc1)c1cccc(N2CCCC2=O)c1 | 84.8
49 | Fc1ccc(-c2csc3nnc(SCc4cccnc4)n23)cc1 | 84.9
50 | COc1ccc(CNC(=O)c2cc(-c3ccc(OC)c(OC)c3)on2)cc1 | 85.6
51 | CCN(CC)CCOC(=O)c1c(C)oc2ccc(O)cc12 | 91.1
52 | COc1ccccc1Nc1ccc(C(=O)NC2CCCCC2)cn1 | 81.2
53 | CCCCn1nnnc1SCC(=O)Nc1cccc(C)n1 | 105
54 | COc1nc(OC)nc(N2CCC(C(=O)NC3CCCCCC3)CC2)n1 | 100
55 | COC(=O)[C@H](C)NC(=O)Nc1cc(OC)ccc1OC | 50.1
56 | Cc1ccc(CNC(=O)C2CCCN(S(=O)(=O)c3cccnc3)C2)cc1 (stereo not given) | 89
57 | OCc1nc2ccccc2n1CC(O)Cn1ccc2ccccc21 (stereo not given) | 101
58 | Cc1cc(C)cc(N2CCCn3c2nc2c3c(=O)n(CCN3CCOCC3)c(=O)n2C)c1 | 83.3
59 | Cn1c(=O)c2c([nH]c(=O)n2C)n(C)c1=O | 95.3
60 | CCNCC(O)COCC(O)CNCC (stereo not given) | 94.2

Row | Structure (SMILES) | viability [%]
61 | CCOC(=O)N1CCN(c2ncnc3c2[nH]c2ccc(OC)cc23)CC1 | 77.9
62 | COc1ccc(N2CCN(CCCNC(=O)C3CCCN(S(=O)(=O)c4cnc[nH]4)C3)CC2)cc1 (stereo not given) | 89
63 | Cn1cnc(S(=O)(=O)Nc2ccc(C(F)(F)F)cc2)c1 | 85.4
64 | Cc1nc2ccccn2c1/C(O)=C1\C(=O)C(=O)N(CCN2CCOCC2)C1c1cccs1 (stereo not given) | 94.6
65 | COc1cc(CN2CCN(C(=O)CC(C)C)CC2)cc(OC)c1O | 96.8
66 | COc1ccccc1C(=O)Nc1ccc(S(=O)(=O)N2CCOCC2)cc1 | 93.7
67 | CC(=O)Nc1ccc(OC(=O)c2cccs2)cc1 | 101
68 | CN(C)C(=O)Cn1c(SCC(=O)NC2CCCCC2)nc2ccccc21 | 87.5
69 | CCC(=O)Nc1c(C#N)c2nc3ccccc3nc2n1-c1ccccc1C | 91
70 | CCn1cc(C(=O)N=c2sc3ccccc3n2C)c(=O)c2ccc(C)nc21 | 87.8
71 | NC(=O)c1cccc(S(=O)(=O)N2CCCCC2)c1 | 96.5
72 | CN(C)CCCNC(=O)c1ccc(CN(c2ccccc2)S(C)(=O)=O)cc1 | 89
73 | CC(=O)c1c(NCCc2ccccc2)cc(C)oc1=O | 91.5
74 | Cn1c(SCc2nc3ccccc3c(=O)[nH]2)nnc1-c1ccco1 | 90.4
75 | O=C1NC(c2ccccc2)(C(F)(F)F)SC2=CCCCCN12 (stereo not given) | 92
76 | Cn1c(CCCNC(=O)c2ccccc2)nc2ccccc21 | 81.7
77 | O=C(c1cccn2c(=O)c3cc(Cl)ccc3nc12)N1CCOCC1 | 96
78 | Nc1ccc(-c2ccc(N)cc2C(F)(F)F)c(C(F)(F)F)c1 | 82.3
79 | CCOC(=O)c1[nH]c2ccc(Br)cc2c1NC(=O)CNC | 87.5
80 | CCn1nc(NC(=O)c2cccnc2)c2cc3ccccc3nc21 | 74.6
